PubChem BioAssay AID2599 (Sanford-Burnham Center for Chemical Genomics, 2010)
In all, about 330,000 compounds went through this assay and about 5,800 (1.8%) were called active.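 The calls were made as follows: active = inhibition above about 50% at the single tested dose (limit read from the data); inactive = the rest.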 This excerpt belongs to a sample that is enriched for actives.

Each compound was assayed against Sentrin-specific protease 6 (Homo sapiens) (UniProt Q9GZR1) (assay: SENP6 protease inhibitors, primary screen, biochemical, luminescence, uHTS (AID 2599;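 also: plate controls were DMSO wells with enzyme for no effect and DMSO wells lacking enzyme for full effect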)). Details: Recombinant SENP6 catalytic domain, aminoluciferin luminescence; at 10 µM; stronger effect = higher value.
Sequence of Sentrin-specific protease 6 (Homo sapiens) (Q9GZR1 628-1112 limits assumed): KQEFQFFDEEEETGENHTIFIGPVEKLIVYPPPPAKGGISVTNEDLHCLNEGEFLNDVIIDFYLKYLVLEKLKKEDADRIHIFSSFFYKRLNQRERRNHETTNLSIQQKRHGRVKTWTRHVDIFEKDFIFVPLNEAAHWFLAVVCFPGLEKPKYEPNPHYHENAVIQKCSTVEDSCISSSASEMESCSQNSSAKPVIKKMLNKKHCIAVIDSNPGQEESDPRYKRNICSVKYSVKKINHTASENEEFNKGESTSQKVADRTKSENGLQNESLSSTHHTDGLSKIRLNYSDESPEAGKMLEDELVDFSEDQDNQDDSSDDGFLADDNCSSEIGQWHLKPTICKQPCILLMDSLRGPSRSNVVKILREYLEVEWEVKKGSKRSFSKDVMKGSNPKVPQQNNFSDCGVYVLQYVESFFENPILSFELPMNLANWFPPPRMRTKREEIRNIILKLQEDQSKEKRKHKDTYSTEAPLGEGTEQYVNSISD

inhibition, active:
c1ccc(-c2cc(-c3ccccc3)[nH]n2)cc1 59.9%
Cc1ccc(O)c(NC(=O)c2cc(-c3ccco3)on2)c1 62.9%
CCOc1ccc(-c2nnc(-c3ccco3)o2)cc1 85%
CC(C)CCNC(=O)c1ccc2c(Cl)c3c(nc2c1)CCC3 76.2%
Clc1ccc(C2=CSC3=Nc4cccc5cccc(c45)N23)cc1 82.2%
C(=N\Nc1ccc2ccccc2n1)/c1ccc2c(c1)OCO2 91.4%
O=C(Nc1ccc2c(c1)CCC2)c1cccc(S(=O)(=O)Nc2ccccc2Cl)c1 58.9%
CN1C(=O)/C(=C\c2cc(Br)cs2)c2ccccc21 66.3%
Nc1[nH][nH]c(=O)c1N=Nc1ccc2c(c1)OCO2 51.5%
O=C(Nc1ccccc1)Nc1ccccc1C(=O)NCc1ccco1 75.2%
COc1ccc(C(=O)Nc2ccc(C3(C#N)CCCC3)cc2)cc1OC 96.3%
O=c1c(-c2ccccc2)coc2cc(O)ccc12 60.4%
CC(=O)Nc1ccc(/C=N/NC(=O)c2cccs2)cc1 58.1%
Nc1ncc(-c2cc3ccccc3oc2=O)s1 92.4%
O=c1[nH]c(CCl)nc2cc(-c3ccc(Cl)cc3)sc12 94.6%
C=CCn1c(C)cc(C2=NNC(=NCC)SC2)c1C 92.9%
CC1=NN(C(N)=S)C(=O)C1N=Nc1cc(Cl)ccc1Cl (stereo unspecified) 67.7%
O=C(Nc1ccccc1C(=O)Nc1ccncc1)c1ccc([N+](=O)[O-])cc1 58.6%
O=C(Nc1nc2ccc([N+](=O)[O-])cc2s1)c1ccncc1 91.5%
COc1ccc(CNC(=O)COc2ccccc2C(=O)c2cnn(-c3ccccc3)c2)cc1OC 82.5%

inhibition, inactive:
Cc1cc(C(=O)NNC(=O)c2ccccc2O)c(C)o1 0.955%
COc1cccc(-n2nc(C(=O)N3CCN(Cc4ccccc4)CC3)c3ccccc3c2=O)c1 -0.104%
O=C(c1ccc(OC2CCN(C/C=C/c3ccc(F)cc3)CC2)cc1)N1CCCCC1 0.618%
CCOc1ccc(C(=O)Nc2cccc(-c3ccc4nncn4n3)c2)cc1 5.7%
O=C1c2ccccc2C(=O)N1Cc1cc(-c2ccccc2Cl)no1 -13.7%
Cc1ccc(/C(N)=N/OC(=O)COc2ccc(Cl)c(C)c2)cc1 -9.12%
O=C(NC(=S)Nc1ccc(Br)cc1F)C1CCCCC1 -12.9%
CSc1ccc(/C=N\NC(=O)CC(=O)NC(C)C)cc1 -5.21%
C=C(C)CSc1nc(N)c2c3c(sc2n1)CCC3 1.28%
Cc1c(Cl)c([N+](=O)[O-])nn1CC(=O)NCC1CCCO1 (stereo unspecified) -2.16%
COc1ccc(OC)c(S(=O)(=O)Nc2c(C)nn(C)c2C)c1 -2.99%
Cn1c(=O)c(=O)n(C)c2cc(S(=O)(=O)NCCN3CCN(c4ccccc4F)CC3)ccc21 -19.5%
O=C1CSc2ccc(C(=O)NCc3ccccn3)cc2N1 0.274%
C/C=C/C=C/C(=O)O -2.25%
Cc1cnc(C(=O)OCC(=O)N2CCc3ccccc32)cn1 0.963%
COc1ccc(-c2n[nH]c3c2CN(C(=O)c2ccc(F)cc2)CC3)cc1 -10.3%
CC(C)c1nc(SCC(=O)NC(=O)NC(C)(C)C)n[nH]1 -25.6%
COc1ccc(CC(NC(C)=O)C(=O)NC2CCN(C(=O)C3CC3)CC2)cc1OC (stereo unspecified) -9.43%
CCOC(=O)CSc1nnc(-c2cccc(Br)c2)o1 -8.5%
O=C(Nc1ccncc1)c1ccc([N+](=O)[O-])cc1Cl -18.8%
O=C(CN1CCCCC1)Nc1ccccc1C(=O)NC1CC1 -13.9%
COc1ccc(OCC(=O)Nc2nnc(-c3ccco3)s2)cc1 -16.6%
COc1ccc(/C=N/OCc2ccccc2C#N)c(OC)c1 -10.3%
COc1ccc(C(=O)Nc2cccc(S(C)(=O)=O)c2)cc1 -10.8%
CCOC(=O)CSC1=N/C(=C/c2ccc(-n3cncn3)cc2)C(=O)N1C(C)=O 4.91%
CC(C)C(=O)Nc1nnc(Sc2ccc(N(C)C)cc2)s1 -0.866%
COc1ccc(CCNC(=O)COC(=O)Cc2ccccc2F)cc1 0.819%
O=C(Cc1ccc(F)cc1)N1CCN=C1SCc1cccc([N+](=O)[O-])c1 4.91%
COc1cccc(-n2c(=S)[nH]c3c(oc4ccccc43)c2=O)c1 -5.17%
CCS(=O)(=O)Nc1ccc(C(=O)NCCSc2ccccc2)cc1 11.9%
COc1ccc2oc(=O)cc(CN3CCOCC3)c2c1 -0.296%
Cc1cc(C)nc(NC(=O)c2cccc([N+](=O)[O-])c2)c1 -34.1%
Cc1cccc(C)c1NC(=O)CNC(=O)c1ccc2c(c1)OCCO2 -7.93%
COc1ccc(C2CC(c3cccs3)=NN2c2ccccc2)cc1 (stereo unspecified) -18.7%
Cc1cc2oc3ccc(NCCC4CCCN4C)cc3c(=O)c2cc1C (stereo unspecified) 2.23%
COc1ccc(C(=O)Nc2nc(-c3ccc(OC)cc3)c(-c3ccc([N+](=O)[O-])cc3)s2)cc1 -31.8%
Brc1ccc(-c2noc(-c3ccccc3)n2)o1 -29.7%
Cc1nc2ccccc2c(=O)n1-c1ccc(F)c(NC(=O)c2cccs2)c1 1.23%
CCc1ccc(C(=O)OCC(=O)NCC(F)(F)F)cc1 -1.8%
O=C(CC1C(=O)NCCN1C(=O)c1ccc([N+](=O)[O-])cc1)Nc1cccc(Cl)c1 (stereo unspecified) -13.3%
CCCN1Cc2cccc(C(=O)NCc3ccccc3)c2C1=O 10.8%
O=C(Nc1ccc2c(c1)CCC2)c1cccc(S(=O)(=O)N2CCN(c3ccc(F)cc3)CC2)c1 -2.68%
O=C(CCc1n[nH]c(=O)[nH]c1=O)N/N=C/c1ccc(Br)o1 -16.6%
CC(C)(C)C(=O)NCCCNc1ccc([N+](=O)[O-])cc1 -25.9%
O=C(CSc1nn(-c2ccc(F)cc2)c(=S)s1)NC1CCS(=O)(=O)C1 (stereo unspecified) -6.03%
CCOC(=O)[C@H]1[C@H]2COc3cc(OC)ccc3[C@@H]2N2C(=O)CN(Cc3ccc(Cl)cc3)C(=O)[C@@]12C -7.07%
CNC(=S)Nc1ccc([N+](=O)[O-])cc1 -24.9%
CCOc1ccc(NC(=S)N2CCC(NC(=O)c3ccccc3)CC2)cc1 -17.6%
CSc1cccc(NC(=O)CSc2ccccc2)c1 -11%
CCn1c(=O)n(CC)c2cc(N3CCCC3)c(NC(=O)c3ccccc3Br)cc21 7.04%
CCOC(=O)C(C)n1cnc2sc(C)c(C)c2c1=O (stereo unspecified) -17.3%
CC(C)Oc1ccc(CN2CCC(n3nccc3NC(=O)c3cccnc3)CC2)cc1 0.591%
Cc1ccc(/C=N/NC(=O)c2sccc2OCc2ccc(F)cc2)cc1 -36.4%
O=C(c1ccc(NS(=O)(=O)c2ccc3[nH]c(=O)[nH]c3c2)cc1)N1CCCCC1 -7.59%
Cc1c(Cl)c([N+](=O)[O-])nn1CC(=O)NCCCN1CCOCC1 -13.8%
CN(Cc1c(F)cccc1Cl)C(=O)CNC(=O)c1ccc2c(c1)OCO2 -13.3%
CCOc1ccc(N2C(=O)CSC2=NC#N)cc1 -18.7%
O=C(NC(Nc1nc2ccc([N+](=O)[O-])cc2s1)(C(F)(F)F)C(F)(F)F)c1ccccc1 -1.71%
O=C(O)CC/C(=C\c1cc2c(cc1Br)OCO2)c1nc2ccccc2s1 -4.31%
O=C(c1ccccc1)N1N=C(c2ccccc2O)CC1c1ccc(Br)cc1 (stereo unspecified) -41.6%
CCOc1ccc(NC(=O)CCC(=O)NNC(=O)NC2CCCCC2)cc1 -9.85%
Cc1ccc(C(=O)NNC(=O)c2ccc3c(c2)OCCO3)cc1 16.5%
Cc1oc(-c2ccccc2Cl)[n+]([O-])c1C -2.99%
CC(=O)N1C(C)c2ccccc2C(C)(C)CC12CCCCC2 (stereo unspecified) 5.42%
Cc1ccc(Nc2ncnc3c2cnn3C)c(C)c1 14.7%
O=C(Cn1c(=S)nc2ccccn21)N1CCc2ccccc2C1 -12.6%
CC(C)N1C(=O)N(c2ccccc2)C(C)(O)CC1(C)C (stereo unspecified) -17.1%
CCn1c(=O)cc(SCC(=O)NCCC2=CCCCC2)c2ccccc21 -1.94%
Cc1nc2ccc(C(=O)N/N=C/c3ccc(O)cc3)cc2[nH]1 -6.89%
COc1ccc(CNC(=O)Cc2ccc(-c3ccccc3)cc2)cc1OC -23.6%
COc1cc2c3c(c1)/C(=C1/SC(=S)NC1=O)C(=O)N3C(C)(C)C=C2C 24.2%
Cc1coc2cc3oc(=O)c(CCC(=O)O)c(C)c3cc12 1.41%
CCOC(=O)C(NS(=O)(=O)c1ccc(C)cc1)(C(F)(F)F)P(=O)(OCC(C)C)OCC(C)C (stereo unspecified) 8.36%
CN(C)CCCNC(=O)c1cc(C(=O)Cc2ccc(Cl)cc2)c[nH]1 -9.62%
CN(C)C(=O)c1ccc(NC(=O)COC(=O)c2cc3c(s2)CCCCC3)cc1 -9.42%
N/C(=N\OC(=O)c1cc(-c2ccccc2)nc2ccccc12)c1ccncc1 -23.3%
Cc1nn(C)cc1C(=O)c1ccccc1 0.575%
CCOC(=O)c1ccc(Nc2cc(C)nc3nc(C)nn23)cc1 3.17%
Cc1ccc(S(=O)(=O)N2CCOCC2)cc1C(=O)OC1CCCCC1=O (stereo unspecified) 7.83%
COc1ccc(N(Cc2ccccc2)S(=O)(=O)c2cccc(C(=O)O)c2)cc1 -6.92%
COc1ccc(CCNC(=O)CSCc2ccc(Br)cc2)cc1OC 1.68%
